HT1080 IDH1KD tx – toxicity to HT-1080 IDH1 knockdown cells (counter line) | HT-1080 IDH1 knockdown viability, ATP luminescence, 48 h | Potency, µM (highest dose often 46.1 µM), actives largely listed as cytotoxic | hit rate 2% among 360,000 | AID 686971
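In this qHTS, HT-1080 cells depleted of IDH1 are exposed for 48 h at 37 °C to compound titrations. Toxicity is scored from CellTiter-Glo luminescence, with DMSO as full viability and medium alone as none.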
HT1080-NT tox – kills 2HG-producing HT-1080-NT fibrosarcoma cells; Potency, µM (titrated, usually from 46.1 µM), most hits filed as cytotoxic; HT-1080-NT fibrosarcoma viability, CellTiter-Glo ATP luminescence, 48 h; AID 686970; hit rate 1.6% among 360,000;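 further: NT is the 2HG producing partner of a matched IDH1 knockdown line; nearly all actives have a fitted effect of over 55% in size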
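A 48-hour cytotoxicity screen used HT-1080-NT cells plated 2 hours before compound delivery. ATP-based CellTiter-Glo luminescence measured viability, normalized to DMSO and no-cell controls.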
IL1B secr inh – blocks inflammasome-driven IL-1 beta release; AID 743279; hit rate 4.7% among 360,000; THP-1 LPS/ATP IL-1B secretion, AlphaLISA, 16 h; stronger effect = lower value; activity change, % at 57.5 µM; in the data active means activity change below about -50%; inconclusive means mostly about -30% to -49%
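THP-1 cells pretreated 1 hr with compounds (up to 57.5 uM final), then stimulated with LPS (250 ng/mL final) plus ATP (1.25 mM final); secreted IL-1B measured by AlphaLISA after 16 hr, decreased signal indicating inhibition.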
TDP1 cell CPT – growth inhibition of DT40 Tdp1-/-;hTDP1 cells with camptothecin (screen for TDP1 inhibitors) | chicken DT40 Tdp1-/-;hTDP1 cells + 20 nM CPT, ATP luminescence, 48 h | hit rate 12% among 420,000 | Potency, µM (series often up to 46.2 µM), hits mostly inhibitors; further: nearly all actives have a fitted effect of over 55% in size
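Chicken DT40 Tdp1-/- cells stably complemented with human TDP1 were seeded at 400 cells/well in medium containing 20 nM camptothecin, exposed to pin-transferred compounds, and grown at 37 °C for at least 48 hr. Viability was read as ATP luminescence.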
TDP1 cell noCPT – qHTS for Inhibitors of human tyrosyl-DNA phosphodiesterase 1 (TDP1): qHTS in cells in absence of CPT. DT40 Tdp1-/- hTDP1 cells, no CPT, ATP luminescence, 48 h. Potency, µM (highest dose often 46.2 µM), usual class: inhibitors. hit rate 15% among 420,000; further: nearly all actives have a fitted effect of over 55% in size
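Camptothecin absent (DMSO only). Human TDP1-complemented DT40 knockout cells, 400 cells/well, 37 °C for minimum 48 hr; ATP measured via CellTiter-Glo, 30 min dark incubation, luminescence.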
Hits are given with their value; n = inactive; u = inconclusive; x = no result shown. This is a sample that favours compounds with a hit; in the whole collection about 19% have one here. Unless noted, the call rests on the fitted dose curve; in most records, active means well fitted curve in the direction sought with a large enough effect; inconclusive means small, poorly fitted or top-dose-only effect, or another doubt; inactive means no such curve, though single readings can be large; an effect the other way counts as inactive or inconclusive.

SMILES | HT1080 IDH1KD tx | HT1080-NT tox | IL1B secr inh | TDP1 cell CPT | TDP1 cell noCPT
CCOC(=O)c1c(C)nc2cc(C)cc(C)n12 | n | u | n | n | n
COc1cc2c(-c3ccc(C)cc3)nc3c(c(C)nn3-c3ccccc3)c2cc1OC | x | x | x | n | n
O=C(Nc1c(-c2ccc(Cl)cc2)[nH][nH]c1=O)c1ccccc1Cl | n | n | n | n | n
O=C(O)CCCNc1c(C(=O)Nc2ccc(Cl)cc2)cc([N+](=O)[O-])cc1[N+](=O)[O-] | n | n | n | n | n
COc1ccc(S(=O)(=O)Nc2ccc3oc4c(c3c2)CCCC4)cc1 | x | x | x | u | 21µM
Cc1cc(N2CCC(C)CC2)nc(SCC(=O)c2ccccc2)n1 | n | n | -61.7 | u | n
Cc1c(OCC(=O)NC2CC(C)(C)NC(C)(C)C2)ccc2c1oc(=O)c1ccccc12 | n | n | u | u | 12µM
CC1CCN(S(=O)(=O)c2ccc3nc(N4CCN(c5ccccc5F)CC4)ccc3c2)CC1 | x | x | x | n | u
O=C(O)c1ccc2c(c1)C(=O)N(C(Cc1ccc(O)cc1)C(=O)O)C2=O (stereo unspecified) | n | n | n | n | n
N#Cc1sc2nccc(Nc3ccccc3)c2c1N | n | n | n | u | 2.06µM
COc1ccc(-c2nc(NC(=O)c3ccc(OCC(=O)N4CCOCC4)c(OC)c3)sc2C)cc1 | n | n | n | 23µM | 18µM
COc1ccccc1/C=N/N1CCN(c2ccc(Cl)cc2)CC1 | n | n | n | n | n
CCN(CC)S(=O)(=O)c1ccc(N2CCOCC2)c(NC(=O)Cc2cccc3ccccc23)c1 | n | n | n | u | 16.4µM
CCOC(=O)CCCCC(=O)c1[nH]c(=O)[nH]c1CSc1nc(-c2ccccc2)c(C#N)c(=O)[nH]1 | n | n | -65.6 | n | n
CS(=O)(=O)N1CCC(Oc2ccccc2C(=O)N2CCN(CC3CC3)CC2)CC1 | n | n | n | n | n
CCCn1c(=O)[nH]c(=O)c2c1nc(-c1cc([N+](=O)[O-])ccc1Cl)n2CCOC | n | n | n | n | n
O=C(Nc1nc(-c2cccs2)c(-c2ccccc2)s1)c1ccco1 | n | n | -54 | n | u
O=C(Cc1n[nH]c(=O)c2ccccc12)Nc1cc(Cl)ccc1-n1cncn1 | n | n | n | n | u
CCC(C)Sc1cc(-c2nc3ccccn3c2NC2CCCCC2)ccc1OC (stereo unspecified) | 18.4µM | 25.9µM | -91.3 | 11.6µM | 14.6µM
Cc1ccccc1CN1[C@@H]2c3ccccc3C[C@@H]2OCCS1(=O)=O | n | u | n | u | 16µM
CC(O)(c1ccc(F)c(F)c1)c1nc(-c2cnc3ccccc3c2)cs1 (stereo unspecified) | u | u | n | 16µM | 15µM
COc1ccc(-c2cn(CC[C@@H]3CC[C@H](NC(=O)Cc4ccccn4)[C@@H](CO)O3)nn2)cc1 | n | n | n | n | n
CCC(=O)Nc1nc2ccccc2n1CCN(CC)CC | n | n | n | 29µM | n
Cc1ccc(C)c(NS(=O)(=O)c2ccc3c(c2)Cc2cc(S(=O)(=O)Nc4cc(C)ccc4C)ccc2-3)c1 | n | n | n | 21µM | 13µM
CCN(Cc1ccccc1)C(=O)c1cc2ccc3cccnc3c2[nH]1 | x | x | x | u | 18.4µM
SMILES | HT1080 IDH1KD tx | HT1080-NT tox | IL1B secr inh | TDP1 cell CPT | TDP1 cell noCPT
CC(=O)c1ccc(N=Cc2c(O)n(-c3cc(Cl)ccc3N3CCOCC3)c(=O)c3ccccc23)cc1 | n | n | u | u | u
O=C(CSc1nnc(CN2CCOCC2)n1-c1ccccc1)Nc1ccc(Cl)cc1 | n | n | n | n | n
COc1ccc(C(=O)NNC(=S)NC(=O)c2cccc([N+](=O)[O-])c2)cc1 | u | n | n | u | 18.4µM
COc1ccc2c(=O)c3ccccc3oc2c1 | n | n | n | u | u
O=c1c2ccccc2nc(SCc2ccccc2)n1Cc1ccco1 | n | n | n | n | u
COc1ccc(/C=N/Nc2ncnc3sc4c(c23)CCCC4)cc1OC | u | u | n | u | 16.4µM
CCn1c(=O)c2cc(C(=O)NCCC(C)C)sc2c2ccccc21 | n | n | u | n | u
Cc1cccc(C)c1-n1nnnc1C(c1ccnc2ccccc12)N(CCC#N)Cc1ccccc1 (stereo unspecified) | n | n | n | 13µM | 10µM
CCOC(=O)[C@@H]1[C@H]2COc3ccc(Br)cc3[C@@H]2N2C(=O)N(c3ccc(C(F)(F)F)cc3)C(=O)[C@]12C | n | n | n | u | 16µM
CN(CC(=O)NCCc1ccc(F)cc1)Cc1ccc(Br)cc1 | n | n | -59.4 | n | u
O=S(=O)(c1ccccc1)N1N=C(c2cccs2)CC1c1ccc(F)cc1 (stereo unspecified) | n | n | n | u | u
CN(C)c1ccc(CNc2nc(-c3ccco3)nn2S(C)(=O)=O)cc1 | x | x | x | n | u
CN(CCOc1ccccc1)C(=O)c1ccc(Cl)c(S(=O)(=O)N2CCCCC2)c1 | n | n | n | u | u
Clc1ccccc1CN1CCN(/N=C/c2ccncc2)CC1 | n | n | n | 13µM | 16µM
C[C@H](CO)N1C[C@H](C)[C@@H](CN(C)S(C)(=O)=O)Oc2ccc(NC(=O)Nc3ccc(C(F)(F)F)cc3)cc2C1=O | n | n | n | u | n
N#Cc1ccc(S(=O)(=O)N2CCC(C(=O)Nc3cccc(C(=O)NC4CC4)c3)CC2)cc1 | n | n | n | n | n
COC(=O)Nc1ccc(S(=O)(=O)NNC(=O)c2c(O)c3ccccc3[nH]c2=O)cc1 | n | n | n | u | 23.1µM
Cc1ccc(S(=O)Cc2nc(-c3ccc(C(=O)NCc4cccc(C)c4)cc3)oc2C)cc1 (stereo unspecified) | x | x | x | n | u
CC1=CC2=NC(=O)CC(C)(C(=O)N(CC(=O)NC3CCCC3)c3cc(C)cc(C)c3)N2C=C1 (stereo unspecified) | n | n | n | 13µM | 21µM
N=C1N(/N=C/c2ccccc2)C(=Nc2ccccc2)C(=S)N1c1ccccc1 | n | n | n | n | n
CCOC(=O)C1=C(C(F)(F)F)Nc2ncnn2C1c1ccc(OC)cc1OC (stereo unspecified) | n | n | n | n | n
COc1ccc(C(=O)c2[nH]c(N)c(C(=O)NCCc3c[nH]c4ccccc34)c2-c2ccc(C(F)(F)F)cc2)cc1 | n | n | n | 16.4µM | 20.6µM
CCOc1cc(N2CCOCC2)c(OCC)cc1NC(=O)c1ccc(NC(C)=O)cc1 | n | n | n | n | n
O=C(CSc1nc2ncccc2[nH]1)c1cccc([N+](=O)[O-])c1 | n | n | n | n | n
CCn1cc(C(=O)O)c(=O)c2cc(F)c(N3CCN(S(=O)(=O)c4ccc(NC(=O)OC)cc4)CC3)cc21 | n | n | n | 18µM | 18µM
